Data taken from PubChem BioAssay (Tox21).
Inconclusive results are not listed. Where a call stands in place of a potency, no number is given. Activity calls are given as the source filed them. Calls come from the whole dose curve; as a rule, active = well fitted cell-killing curve with a large enough effect in the repeat runs; inconclusive = weak or mixed curves, or effect the other way; inactive = flat fitted curve, though single readings scatter.

Experiment: qHTS assay to identify small molecule agonists of the androgen receptor (AR) signaling pathway in the presence of an antagonist - cell viability counter screen (AID 1259379); note: nearly all actives have a fitted effect of over 25% in size
Conditions: MDA-kb2 viability, CellTiter-Fluor, 16 h; series mostly up to 92.4 µM
Description: National Center for Advancing Translational Sciences [NCATS]
NIH Chemical Genomics Center [NCGC]
U.S. Environmental Protection Agency [EPA]
National Institutes of Environmental Health Sciences [NIEHS]
National Toxicology Program [NTP]
U.S. Food and Drug Administration [FDA]
Androgen receptor (AR) is an important member of nuclear receptor family. Its signaling plays a critical role in AR-dependent prostate cancer and other androgen related diseases. Considerable attention has been given in the past decades to develop methods to study and screen for the environmental chemicals that have the potential to interfere with metabolic homeostasis, reproduction, developmental and behavioral functions. Therefore AR binding assay for screening against androgen agonists and antagonists can be used to identify potential endocrine disruptors.
MDA-kb2 cells (from ATCC, deposited by Wilson et al.) are human breast carcinoma cells that were stably transfected with a luciferase reporter gene under control of the MMTV promoter that contains response elements for both androgen receptor (AR) and glucocorticoid receptor (GR). This particular screening for measuring luciferase reporter gene activity using MDA-kb2 cells against Tox21 10K library compounds is a confirmation study on agonist mode screening in the presence of AR-antagonist compound (Nilutamide) at 3.0uM final concentration. The cytotoxicity of the compounds was tested in parallel by measuring the cell viability using CellTiter-Fluor assay system (Promega, Madison, WI) in the same wells.
Tox21 Assay Protocol Summary:
MDA-kb2 cells (cells cultured without CO2) were dispensed at 3,000 cells/well in 4uL of culture medium into white wall/solid-bottom 1536-well plates (Corning Life Sciences, Corning, NY) using a Multidrop Combi (Thermo Fisher Scientific Inc., Waltham, MA) dispenser. The assay plates were incubated at 37C and 0% CO2 for 5hr. One uL of 3.0uM (final concentration) Nilutamide or assay buffer was added using two separate tips of Flying Reagent Dispenser (FRD, Aurora Discovery, San Diego, CA). Then 23nL of compounds dissolved in DMSO at 15 concentrations and positive controls were transferred to the assay plates using a Pintool station (Wako, San Diego, CA). The assay plates were incubated at 37C and 0% CO2 for 16 hr. After 15hr incubation at 37C, 1uL/well CellTiter-Fluor reagent (Promega Corporation) was added to each well of the assay plates using FRD. After 1hr incubation at 37C and 0% CO2, the fluorescence signal was measured using a ViewLux plate reader (PerkinElmer, Shelton, CT).
Potency is the fitted concentration of half-maximal effect.

| Structure (SMILES) | Potency | activity change, negative = cytotoxicity |
| --- | --- | --- |
| Cc1nc(N)nc(N)c1-c1ccc(Cl)c(Cl)c1 | inactive | – |
| C=CCCC=C | inactive | – |
| CC(C)O | inactive | – |
| CCN[C@H]1CN(CCCOC)S(=O)(=O)c2sc(S(N)(=O)=O)cc21 | inactive | – |
| CS(=O)(=O)c1ccc([C@@H](O)[C@@H](CF)NC(=O)C(Cl)Cl)cc1 | inactive | – |
| CCOc1ccccc1N | 54.1 µM (active) | – |
| Cc1nnc(SCC2=C(C(=O)O)N3C(=O)[C@@H](NC(=O)Cn4cnnn4)[C@H]3SC2)s1 | inactive | – |
| C=CCCCCCCCCO | inactive | – |
| Cc1ccc([N+](=O)[O-])cc1Cl | inactive | – |
| CCCCCCCOC(=O)CCC | inactive | – |
| CN1CCN(C2=Nc3cc(F)ccc3Cc3ccccc32)CC1 | inactive | – |
| COC(=O)C(C)O (stereo not given) | inactive | – |
| CC(C)S | inactive | – |
| Cc1nc(-c2ccccn2)ncc1C(=O)Nn1cc(C)c2cc(F)ccc21 | inactive | – |
| CO[Si](C)(C)OC | inactive | – |
| COC(=O)c1ccc2cc(C(=O)OC)ccc2c1 | – | 2.92% [at 19 µM] (inactive) |
| CCN1CC(CCN2CCOCC2)C(c2ccccc2)(c2ccccc2)C1=O (stereo not given) | inactive | – |
| CCCN(CCC)C(=O)C(CCC(=O)O)NC(=O)c1ccccc1 (stereo not given) | inactive | – |
| CCOC(=O)C(Br)c1ccccc1 (stereo not given) | inactive | – |
| CN1[C@@H]2CC[C@H]1CC(OC(=O)c1c[nH]c3ccccc13)C2 (stereo not given in full) | inactive | – |

| Structure (SMILES) | Potency | activity change, negative = cytotoxicity |
| --- | --- | --- |
| CCCCCCCCCC#N | inactive | – |
| NC1=NCC2c3ccccc3Cc3ccccc3N12 (stereo not given) | inactive | – |
| O=c1[nH]cnc2c1ncn2[C@@H]1O[C@H](CO)[C@@H](O)[C@H]1O | inactive | – |
| Cc1c[nH]c(=S)[nH]c1=O | inactive | – |
| CC(C)(C)c1cccc(O)c1 | inactive | – |
| CCOc1ccc(NC(N)=O)cc1 | inactive | – |
| CCOC(=O)[C@H](CCc1ccccc1)N[C@@H](C)C(=O)N1Cc2cc(OC)c(OC)cc2C[C@H]1C(=O)O | inactive | – |
| CC(C)NCC(O)COc1ccc(CCOCC2CC2)cc1 (stereo not given) | inactive | – |
| CCCS(=O)c1ccc2nc(NC(=O)OC)[nH]c2c1 (stereo not given) | inactive | – |
| Oc1ccccc1F | inactive | – |
| ICCc1ccccc1 | inactive | – |
| CCCCCCCCOC(=O)CCCCCCCCC(=O)OCCCCCCCC | inactive | – |
| CCC(=O)O[C@]1(C(=O)SCF)[C@H](C)C[C@H]2[C@@H]3C[C@H](F)C4=CC(=O)C=C[C@]4(C)[C@@]3(F)[C@@H](O)C[C@@]21C | inactive | – |
| CC(C)(C)c1ccc(OC(=O)c2ccccc2O)cc1 | inactive | – |
| CC(C)=CCCC(C)CCOC=O (stereo not given) | inactive | – |
| CN1CCN(N)CC1 | inactive | – |
| O=C1N(c2ccccc2)c2ccccc2C1(Cc1ccncc1)Cc1ccncc1 | inactive | – |
| CCCCC1CCC(=O)O1 (stereo not given) | inactive | – |
| CCCNC(C)(C)COC(=O)c1ccccc1 | inactive | – |
| CCCCCCCCCCCCOCCOS(=O)(=O)O | inactive | – |
